In PubChem BioAssay:
A number with no mark means an inactive call. The rule behind the calls is not given here.

target: Pantothenate synthetase (Mycobacterium tuberculosis (strain ATCC 25618 / H37Rv)) (UniProt P9WIL5); experiment: Coupled enzyme confirmation of inhibitors against recombinant Mtb PanC (AID 375); details: coupled enzyme assay; at 10 µM, hits give high values;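 note: 0% = full reaction with vehicle and 100% = no enzyme background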
Sequence (P9WIL5 whole entry, looked up): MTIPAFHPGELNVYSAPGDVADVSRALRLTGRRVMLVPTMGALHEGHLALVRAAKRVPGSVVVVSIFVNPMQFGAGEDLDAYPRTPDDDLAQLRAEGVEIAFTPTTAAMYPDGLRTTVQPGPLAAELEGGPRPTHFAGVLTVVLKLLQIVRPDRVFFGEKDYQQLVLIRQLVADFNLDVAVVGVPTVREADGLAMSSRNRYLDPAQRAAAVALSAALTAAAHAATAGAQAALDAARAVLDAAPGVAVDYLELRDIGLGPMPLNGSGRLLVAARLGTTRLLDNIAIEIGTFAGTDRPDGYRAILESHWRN

Row | SMILES | inhibition [%]
1 | O=C(c1ccc(NS(=O)(=O)c2cccs2)cc1)N1CCCCC1 | 0
2 | Cc1cc(NC(=O)CSc2ccc(Cl)cc2)no1 | 0
3 | O=C(Nc1nnc(CCN2CCCCC2)s1)C1CCCCC1 | 0
4 | O=C(OCc1cccs1)c1ccccc1NS(=O)(=O)c1ccc2c(c1)OCCO2 | 0
5 | CCN1CCN(C(CNC(=O)c2ccc3c(c2)OCO3)c2cccnc2)CC1 (stereo not given) | 0
6 | CC(=O)c1cccc(N(CC(=O)N2CCCC2)S(C)(=O)=O)c1 | 0
7 | COc1cc(-c2nc(S(=O)(=O)c3ccccc3)c(N3CCOCC3)o2)cc(OC)c1OC | 8
8 | CCC(C)NC(=O)CS(=O)(=O)Cc1nc(-c2cccc(OC)c2)oc1C (stereo not given) | 0
9 | COCCOC(=O)C1=C(C)NC(C)=C(C(=O)OC(C)C)C1c1cccc([N+](=O)[O-])c1 (stereo not given) | 0
10 | Cc1ccc(NC(=O)c2cc(-c3ccc(C)o3)nc3ccccc23)nc1 | 0
11 | CCCCC(c1nnnn1CS(=O)(=O)c1ccc(C)cc1)N1CCN(c2ccccc2)CC1 (stereo not given) | 0
12 | COC(=O)c1ccccc1NC(=O)c1noc2c1CC(C(C)(C)C)CC2 (stereo not given) | 2
13 | COc1ccc(C)cc1S(=O)(=O)N(C)CC(=O)Nc1ccc2c(c1)OCO2 | 0
14 | COc1ccccc1S(=O)(=O)Cc1ccc(C(=O)N2CCOCC2)o1 | 0
15 | CC1(C)S[C@@H]2[C@H](NC(=O)Cc3ccccc3)C(=O)N2[C@H]1C(=O)O | 6
16 | CC(C)c1cc(C(=O)Nc2cccnc2)no1 | 3
17 | O=C(Nc1nnc(SCC(=O)N2CCCCC2)s1)C1CCCCC1 | 5
18 | COc1ccc2c(c1)C(C)=CC(C)(C)N2C(=O)CSc1nnc(-c2ccc(C)cc2)o1 | 0
19 | COC(=O)c1ccccc1NC(=O)CSc1nnc(-c2ccncc2)o1 | 0
20 | COc1ccc(C)cc1NC(=O)c1nc2nc(C)cc(C)n2n1 | 7

Row | SMILES | inhibition [%]
21 | CCN(CC)CCCN1C(=O)C(=O)/C(=C(/O)c2ccc3c(c2)OCO3)C1c1ccccn1 (stereo not given) | 1
22 | CN(CC(=O)N1CCCCC1)S(=O)(=O)c1cccc2cccnc12 | 0
23 | CCOC(=O)c1c(NC(=O)CSc2nnc(-c3ccc(OC)cc3)o2)sc2c1CCC2 | 3
24 | CSc1nc(N2CCOCC2)c2ccccc2n1 | 0
25 | O=C1C2CCCN2C(c2ccc(Cl)cc2)N1c1nccs1 (stereo not given) | 0
26 | COc1ccc(NC(=O)CN(c2ccc(C(C)C)cc2)S(=O)(=O)c2c(C)noc2C)cc1OC | 0
27 | Cc1nc2c(c(=O)n1CC1CCCO1)c1nc3ccccc3nc1n2CC(C)C (stereo not given) | 0
28 | Cc1cc(C)n(CC2CC(=O)N(c3ccc(Cl)c(Cl)c3)C2=O)n1 (stereo not given) | 0
29 | Cn1cccc1Cc1nnc(SCC(=O)Nc2ccccc2F)n1CCc1ccccc1 | 0
30 | C=CCSC1=C(C#N)C(c2ccccc2)CC(=O)N1 (stereo not given) | 0
31 | Cc1nc2ccc(S(=O)(=O)NCC(=O)N3CCc4ccccc4C3)cc2s1 | 2
32 | O=C(NCCN1CCCC1)C1COc2ccccc2O1 (stereo not given) | 3
33 | CCOC(=O)Nc1ccc2c(c1)N(C(=O)OCCN(C)C)c1ccccc1CC2 | 3
34 | O=C1COc2ccc(C(=O)NCc3ccco3)cc2N1 | 0
35 | COc1cccc(CNc2nc3nc(C)c(Cl)c(C)n3n2)c1 | 12
36 | O=C(O)C1CC=CCC1C(=O)Nc1cccc(C(=O)N2CCCCC2)c1 (stereo not given) | 0
37 | Cc1cccc(NC(=O)COc2ccc(Br)cc2)n1 | 0
38 | COc1ccc(CCNC(=O)C2CC(=O)N(c3ccccc3)C2)cc1OC (stereo not given) | 0
39 | C=CCNC(=O)c1cccc(Br)c1 | 8
40 | O=C1CSC(c2cn(-c3ccccc3)nc2-c2cccs2)N1CC1CCCO1 (stereo not given) | 2
